Bioassay records from PubChem BioAssay.
CHRM4 PAM = positive allosteric modulators of human muscarinic M4 receptor; CHO-K1 hM4/Gqi5, Fluo-8 calcium fluorescence, ACh EC20; 0% = ACh EC20, 100% = maximal ACh; 0.4% of 360,000 active; activation, % at 3 µM;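 active = activation above its plate's cutoff, the mean activation of sample wells plus 3 SD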
Target sequence (P08173 whole entry, looked up): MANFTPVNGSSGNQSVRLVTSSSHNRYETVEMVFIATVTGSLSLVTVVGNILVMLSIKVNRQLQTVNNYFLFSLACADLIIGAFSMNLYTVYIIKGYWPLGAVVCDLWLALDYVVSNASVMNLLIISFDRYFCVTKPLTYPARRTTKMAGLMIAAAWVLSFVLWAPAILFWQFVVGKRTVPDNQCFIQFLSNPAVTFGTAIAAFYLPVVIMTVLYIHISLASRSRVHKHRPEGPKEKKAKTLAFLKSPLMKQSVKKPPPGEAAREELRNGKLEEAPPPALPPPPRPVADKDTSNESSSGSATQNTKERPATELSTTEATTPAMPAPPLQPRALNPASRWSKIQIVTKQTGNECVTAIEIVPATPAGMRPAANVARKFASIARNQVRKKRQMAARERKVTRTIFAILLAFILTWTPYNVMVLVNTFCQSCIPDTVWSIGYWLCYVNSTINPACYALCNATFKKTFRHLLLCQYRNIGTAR
CHRM4 agonist = agonists of human muscarinic M4 receptor (CHRM4) | P08173 | CHO-K1 hM4/Gqi5, Fluo-8 calcium fluorescence; vehicle 0%, full acetylcholine response 100% | activation, % at 3 µM | 0.14% of 360,000 active;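 active = activation above the run mean over all test wells plus 3 SD, cut at about 32% in these data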;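 note: peak over basal fluorescence ratio per well then scaled between controls; 0% = DMSO wells and 100% = acetylcholine at EC100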
M1 PAM = potentiates human M1 receptor response to acetylcholine. CHO-K1 hM1, Fluo-8 calcium fluorescence, ACh EC20; 0% = ACh EC20, 100% = maximal ACh. P11229. activation, % at 3 µM. AID 588819. 0.088% of 360,000 active; in the data active = activation above about 19%, passing the limit was not always enough
CHRM4 antagonist = blocks acetylcholine activation of human M4 receptor | CHO-hM4 cells, ACh EC80, Fluo-8 calcium fluorescence | inhibition, % at 3 µM | 0.73% of 360,000 active;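 active = inhibition above its plate's cutoff, the mean inhibition of sample wells plus 3 SD, cut at about 27% in these data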;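 note: 0% = acetylcholine EC80 with DMSO and 100% = DMSO without agonist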
M1 antag = human CHRM1 antagonism; P11229; CHO-K1 hM1, Fluo-8 calcium fluorescence, ACh EC80 antagonist; inhibition, % at 3 µM; 1.3% of 360,000 active; AID 588852;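 active = percent inhibition above its own plate's cutoff, namely the mean of that plate's compound wells plus 3 SD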;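 note: peak over basal fluorescence ratio during 140 s after agonist addition; 0% = ACh EC80 plus DMSO and 100% = DMSO alone without agonist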
CHRM1 agonist = human M1 muscarinic receptor agonism; P11229; CHO-K1 hM1, Fluo-8 calcium fluorescence, agonist mode; 0% DMSO, 100% acetylcholine EC100; activation, % at 3 µM; 0.33% of 360,000 active; AID 588814;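 active = activation above the run's mean compound activation plus 3 SD, cut at about 16% in these data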;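 note: peak over basal fluorescence ratio within a 140 s kinetic read after compound addition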
The depositor's hits bear a star; . = no result given. Most compounds without a hit are left out; they make up all but 2.2% or so of the library.

SMILES	CHRM4 PAM	CHRM4 agonist	M1 PAM	CHRM4 antagonist	M1 antag	CHRM1 agonist
CCOCCN1CCN(C2c3ccccc3CSc3ccccc32)CC1 (configuration not stated)	-15	0	-26	99*	100*	-8
CCOC(=O)c1oc2ccc(S(=O)(=O)N3CCOCC3)cc2c1C	16	1	4	5	-2	-6
O=C(N/N=C/c1ccco1)c1cnccn1	-10	1	-2	8	8	-5
CCCc1nnc(NC(=O)Cn2c(=O)oc3cc(Br)ccc32)s1	-3	22	-1	-6	0	37*
CCOc1ccc(CNC(=O)C2Cc3cc(S(=O)(=O)N4CCCCC4)ccc3N2C(C)=O)cc1 (configuration not stated)	-6	-1	-5	-4	3	-4
CN(C)CCCN(C(=O)c1ccco1)c1nc2c(F)cccc2s1	-44	2	-15	20	47*	7
COc1ccccc1-c1cc(C(F)(F)F)nc(S(=O)(=O)CCCC(=O)O)n1	7	0	5	4	-3	-5
COc1cccc(Nc2nnc(SCC(=O)Nc3sccc3C(N)=O)s2)c1	-45	19	-11	29*	24	2
C/C(=N\N=C(/N)SC1CC(=O)N(c2ccc(Cl)c(Cl)c2)C1=O)c1cccs1 (configuration not stated)	6	1	5	-1	1	-5
CSC(=S)N/N=C/c1ccc(N(C)C)cc1	0	0	10	-2	-6	-1
CC(C)(C)NC(=O)c1ccccc1NC(=O)C1CCCO1 (configuration not stated)	2	0	9	-3	-5	-6
CN(CC1CCCN(CCc2ccc(Cl)cc2)C1)C(=O)c1ccc2nc[nH]c2c1 (configuration not stated)	-10	-1	-20	9	48*	-7
Cc1ccc(COc2coc(CN3CCN(C(=O)c4ccco4)CC3)cc2=O)cc1	13	1	16	-8	-21	-4
CC(C)(C)OC(=O)NCCCCCc1cn([C@@H](CO)C(=O)NCCCCCCCCCCC(=O)N2CCN(C(=O)OC(C)(C)C)CC2)nn1	-17	34*	-36	69*	74*	-3
O=C(Cc1ccc(-c2ccccc2)cc1)NCCN1CCOCC1	19*	4	-1	0	2	-5
Cc1ccc(F)c(S(=O)(=O)NC(=O)C2(C)CCN2C(=O)Cc2ccc(C(C)(C)C)cc2)c1 (configuration not stated)	13	0	16	-19	-29	-2
NNC(=O)c1oc2nc(-c3cccs3)cc(-c3ccco3)c2c1N	26*	13	4	14	0	-4
O=C(NC1CCCCC1)N1CCN(c2ccc(Cl)cc2)CC1	0	10	0	1	5	1
OCC[C@H]1C[C@@H](O)[C@H](O)[C@]2(CCc3ccccc3CO2)O1	17	2	5	-19	-2	18*
CCCCCCCCCn1c2c(c(=N)c3c1CCC3)CCC2	-26	4	-9	50*	31*	-1
Cc1cc(/C=C(\C#N)C(N)=O)c(C)n1-c1ccc(N2CCOCC2)c([N+](=O)[O-])c1	-1	23	-4	7	14	34*
COc1ccc(-c2csc(NC(=O)c3ccccc3NS(=O)(=O)c3ccc(F)c(F)c3)n2)cc1	-22	13	-16	12	43*	2
Cc1ccc(SCCN2CCC(C(C)(C)C)CCC2=O)cc1 (configuration not stated)	14	0	13	-9	-8	-1
CC1(c2ccccc2)NC(=O)N(CC(=O)Nc2ccc3c(c2)OCO3)C1=O (configuration not stated)	4	2	5	2	-3	1
COc1ccc(Nc2nc(Cl)c(C=O)s2)cc1	-18	19	-17	12	37*	-3
SMILES	CHRM4 PAM	CHRM4 agonist	M1 PAM	CHRM4 antagonist	M1 antag	CHRM1 agonist
CCc1ncc(CN2CCC(C(=O)Nc3ccc(-n4nc(C)cc4C)cc3)CC2)cn1	-3	1	5	-4	-3	-3
CCc1nc(N2CCN(C(=S)NCCCOC)CC2)c2c3c(sc2n1)CCCC3	0	8	-6	-10	-6	-7
O=C(O)c1ccccc1-c1ccccc1C(=O)Nc1ccc2c(c1)C(=O)c1ccccc1-2	-1	0	-7	4	12	-3
COC(=O)C1C(c2ccccc2)NC(=O)NC1(O)C(F)(F)Cl (configuration not stated)	7	1	12	-4	-18	-2
COC(=O)C1=CN(C2CC2)C=C(C(=O)OC)C1c1ccc(C(F)(F)F)cc1	6	-1	-3	0	5	-6
COc1ccccc1NS(=O)(=O)c1cc(NC(=O)c2cc[n+]([O-])cc2)ccc1N1CCCC1	0	2	-7	4	4	-5
CCN1CCN(CCCNC(=O)c2ccc3c(c2)NC(=O)c2ccccc2S3)CC1	-6	1	-19	7	15	-14
CCN(CC)C(=O)CSc1nnc(-c2ccccn2)n1-c1ccccc1OC	20	2	-1	31*	-8	-2
O=C(NC1CCCc2c1cnn2-c1ccc(F)cc1F)c1csnn1 (configuration not stated)	3	1	4	-10	-3	-2
O=c1nc(SCc2c(F)cccc2Cl)nc(-c2ccc(Cl)cc2)[nH]1	39*	1	2	-20	-14	-3
Cn1c(=O)[nH]c(=O)c2c1nc(N1CCN(Cc3ccccc3)CC1)n2CCSc1ncccn1	-9	21	-14	13	33*	-5
O=C1CN(C(=O)c2cccc(F)c2)C(c2ccc(F)cc2)c2cc(F)ccc2N1 (configuration not stated)	-19	8	-1	52*	2	-8
COc1ccc(C[C@H]2CN3C(=NC[C@H]3C)N2CCNC(=O)c2ccc(C)c(Br)c2)cc1	-10	2	-33	23	76*	-11
CC(C)C(O)(C#CCN1CCCCC1)C(C)C	-6	0	-27	1	64*	-14
CC(C)(C)c1nc(SCC(=O)NCc2cccs2)c2ccccc2n1	6	2	9	-8	-10	-3
O=C(O)CSc1nc2sc3c(c2c(=O)n1Cc1ccccc1)CCCCC3	8	0	17	-2	-12	-4
O=C(N/N=C/c1ccc(OC2CSC2)cc1)c1ccccc1	-11	7	-1	7	0	32*
